Data published in PubChem BioAssay.

Legend:
[1] = tested on: Botulinum neurotoxin type F light chain protease (Clostridium botulinum); assay: Clostridium botulinum type F light chain protease inhibitors, microsphere substrate cleavage, validation (AID 588459); settings: multiplex microsphere protease substrate cleavage assay, flow cytometry; at 10 µM; hits give high values
[2] = target: Botulinum neurotoxin type A (Clostridium botulinum) (UniProt P0DPI0); assay: BoNT/A light chain protease inhibitors, biochemical, multiplex microsphere flow cytometry, validation set (AID 588460); settings: at 10 µM, hits give high values
Chain of Botulinum neurotoxin type A (Clostridium botulinum) (P0DPI0 whole entry, looked up): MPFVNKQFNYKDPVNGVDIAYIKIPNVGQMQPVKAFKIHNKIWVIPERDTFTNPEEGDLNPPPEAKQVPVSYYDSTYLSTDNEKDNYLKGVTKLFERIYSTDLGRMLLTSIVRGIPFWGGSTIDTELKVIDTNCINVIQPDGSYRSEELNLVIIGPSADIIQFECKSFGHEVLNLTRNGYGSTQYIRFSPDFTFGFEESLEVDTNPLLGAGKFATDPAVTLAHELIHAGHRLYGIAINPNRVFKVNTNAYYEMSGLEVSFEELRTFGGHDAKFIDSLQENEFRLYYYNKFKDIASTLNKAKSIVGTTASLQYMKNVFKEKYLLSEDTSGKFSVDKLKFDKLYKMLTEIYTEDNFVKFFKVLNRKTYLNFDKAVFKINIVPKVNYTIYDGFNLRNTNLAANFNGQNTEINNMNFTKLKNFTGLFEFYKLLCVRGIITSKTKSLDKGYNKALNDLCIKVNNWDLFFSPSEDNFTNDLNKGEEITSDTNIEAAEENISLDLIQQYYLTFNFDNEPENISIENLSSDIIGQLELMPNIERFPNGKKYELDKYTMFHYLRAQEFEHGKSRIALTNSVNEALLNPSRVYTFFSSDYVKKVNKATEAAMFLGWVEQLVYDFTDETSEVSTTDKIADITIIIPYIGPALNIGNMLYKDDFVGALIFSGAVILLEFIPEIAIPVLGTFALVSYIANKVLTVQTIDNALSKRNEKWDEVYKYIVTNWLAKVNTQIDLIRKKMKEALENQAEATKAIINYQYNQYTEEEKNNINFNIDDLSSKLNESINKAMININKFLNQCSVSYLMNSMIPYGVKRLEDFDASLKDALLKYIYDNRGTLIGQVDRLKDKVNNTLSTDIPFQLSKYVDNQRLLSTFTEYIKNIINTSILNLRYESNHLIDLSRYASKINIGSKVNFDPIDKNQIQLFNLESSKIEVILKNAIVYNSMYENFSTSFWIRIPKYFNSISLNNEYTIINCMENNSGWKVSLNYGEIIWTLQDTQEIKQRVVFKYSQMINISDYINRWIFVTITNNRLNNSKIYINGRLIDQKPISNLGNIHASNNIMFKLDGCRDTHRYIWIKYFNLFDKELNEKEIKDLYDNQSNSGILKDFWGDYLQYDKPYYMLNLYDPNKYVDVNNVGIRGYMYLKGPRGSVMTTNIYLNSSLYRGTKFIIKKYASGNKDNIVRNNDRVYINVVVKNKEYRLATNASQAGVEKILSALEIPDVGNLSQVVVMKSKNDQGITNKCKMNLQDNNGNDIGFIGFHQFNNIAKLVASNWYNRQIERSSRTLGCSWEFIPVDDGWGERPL

[3] = target: Lethal factor (Bacillus anthracis) (UniProt P15917); assay: Bacillus anthracis lethal factor inhibition, microsphere flow cytometry protease assay, validation at 10 µM (AID 588461); settings: multiplex microsphere protease cleavage assay, hits give high values
Chain of Lethal factor (Bacillus anthracis) (P15917 whole entry, looked up): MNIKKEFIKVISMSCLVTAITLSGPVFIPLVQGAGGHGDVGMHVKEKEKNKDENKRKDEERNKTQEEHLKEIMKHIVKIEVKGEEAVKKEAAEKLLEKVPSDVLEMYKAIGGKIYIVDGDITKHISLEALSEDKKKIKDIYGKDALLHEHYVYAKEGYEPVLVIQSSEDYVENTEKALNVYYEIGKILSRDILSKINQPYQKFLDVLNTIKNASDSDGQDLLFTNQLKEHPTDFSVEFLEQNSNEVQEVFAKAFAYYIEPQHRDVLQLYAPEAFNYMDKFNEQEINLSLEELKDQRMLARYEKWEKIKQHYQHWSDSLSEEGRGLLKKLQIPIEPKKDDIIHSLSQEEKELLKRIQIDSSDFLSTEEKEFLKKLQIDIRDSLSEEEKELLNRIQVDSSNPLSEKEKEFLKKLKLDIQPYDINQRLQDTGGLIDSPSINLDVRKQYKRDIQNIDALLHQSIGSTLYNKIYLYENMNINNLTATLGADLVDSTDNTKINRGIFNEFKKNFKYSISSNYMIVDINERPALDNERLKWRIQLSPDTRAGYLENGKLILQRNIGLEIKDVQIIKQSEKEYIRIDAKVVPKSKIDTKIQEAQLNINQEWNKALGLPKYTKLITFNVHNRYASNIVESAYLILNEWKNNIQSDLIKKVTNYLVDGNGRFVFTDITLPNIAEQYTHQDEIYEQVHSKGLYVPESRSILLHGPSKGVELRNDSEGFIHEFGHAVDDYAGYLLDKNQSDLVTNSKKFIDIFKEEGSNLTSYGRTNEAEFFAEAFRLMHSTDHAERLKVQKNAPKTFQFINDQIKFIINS

Measured: inhibition

COc1ccc2c(c1)c(CC(=O)O)c(C)n2C(=O)c1ccc(Cl)cc1
inactive: [1] 0.9% | [2] -1.5% | [3] -4.2%

COc1cc2c(cc1OC)C(C)=NC1(CCCCC1)C2
inactive: [1] 9.8% | [2] 4.8% | [3] -0.4%

CC1(C)CC(C(CC(=O)O)c2ccccc2)CCO1 (stereo not drawn)
inactive: [1] 0.4% | [2] -0.2% | [3] -7.8%

CCCCCCCCCC(=O)OCC(O)CO (stereo not drawn)
inactive: [1] -3.5% | [2] -2% | [3] -4.5%

COc1ccc(-c2cc3cc(OC)c(OC)cc3c(C)n2)cc1
inactive: [1] -3.3% | [2] 1.2% | [3] 4.5%

COc1cc2c(cc1OC)C(c1cc3ccccc3oc1=O)=NC(C)(C)C2
inactive: [1] 0.9% | [2] 0% | [3] 0%

COC1=CC(=O)CC(C)C12Oc1c(Cl)c(OC)cc(OC)c1C2=O (stereo not drawn)
inactive: [1] -0.7% | [2] -0.1% | [3] -1.8%

COc1cc2c3c(c1)C1(C(=O)N3C(C)(C)C=C2C)C(C#N)=C(N)Oc2cc(C)oc(=O)c21 (stereo not drawn)
inactive: [1] 0.4% | [2] 2.4% | [3] -3.3%

O=C(NC(=S)Nc1ccc(N2CCN(C(=O)c3ccccc3)CC2)cc1)c1cccs1
inactive: [1] -8.9% | [2] -3.2% | [3] -10.5%

CCOC(=O)NN1C(=O)c2ccccc2NC1c1ccc(OC)c(OC)c1 (stereo not drawn)
inactive: [1] 1.5% | [2] -0.6% | [3] -2%

CN(C)CC/C=C1\c2ccccc2COc2ccccc21
inactive: [1] -0.1% | [2] -0.5% | [3] 2.2%

COCCn1c(SCCOc2ccccc2)nc2ccccc2c1=O
inactive: [1] 1.6% | [2] -0.3% | [3] -1.1%

CC1(C)CC(NCc2ccccc2)CCO1 (stereo not drawn)
inactive: [1] 9.4% | [2] 5.6% | [3] 1.1%

O=C(OCC(O)C(O)COC(=O)c1ccccc1)c1ccccc1 (stereo not drawn)
inactive: [1] -0.4% | [2] 0.6% | [3] 2.1%

OCC1(CCOc2ccccc2)CCN(CCCn2cccn2)CC1
inactive: [1] -0.5% | [2] -1% | [3] -1.4%

CCCCNc1cc(C(=O)O)cc(S(N)(=O)=O)c1Oc1ccccc1
inactive: [1] 2.6% | [2] 1.7% | [3] -3.2%

COc1ccc(C(=O)NC(=O)NC2(C(Cl)(Cl)Cl)OCCO2)cc1
inactive: [1] 0.9% | [2] -1.2% | [3] 3.1%

CN1C(=O)C(O)(CC(=O)/C=C/C=C/c2ccccc2)c2ccccc21 (stereo not drawn)
inactive: [1] -1.9% | [2] -0.3% | [3] -0.3%

Cc1nonc1CN(C)C(=O)c1ccc(OC2CCN(C(=O)c3cccnc3)CC2)cc1
inactive: [1] 3.6% | [2] 1.2% | [3] 10.7%

Cc1ccnc2c1NC(=O)c1cccnc1N2C1CC1
inactive: [1] 0.7% | [2] -0.1% | [3] -4.5%

CC(C)C(=O)Nc1cccnc1
inactive: [1] -1.8% | [2] 0.9% | [3] -5.8%

Cn1c(=O)c2c(ncn2CC(O)CO)n(C)c1=O (stereo not drawn)
inactive: [1] 2.3% | [2] 1% | [3] 2%

N#CCC(N)=C(C#N)C#N
inactive: [1] -6% | [2] -2% | [3] -6%

COCc1cc(=O)[nH]c(Nc2nc3ccccc3o2)n1
inactive: [1] -3.7% | [2] -0.7% | [3] 0.7%

COc1ccc(C(=O)Oc2ccc3c(C)cc(=O)oc3c2C(C)=O)cc1
inactive: [1] 0.7% | [2] -0.3% | [3] 3%

NC(=O)c1c(-c2ccccc2)oc2ccc(O)cc12
inactive: [1] -1.9% | [2] -0.3% | [3] -5.1%

COc1ccc(C(C)=O)c2c1OCCO2
inactive: [1] 2.3% | [2] -2.8% | [3] 0.8%

COc1cc2c(cc1OC)C(c1ccc(-c3cc(Cl)ccc3Cl)o1)=NCC2
inactive: [1] 0.4% | [2] 0.7% | [3] -4.2%

Cc1ccc2c(CC(=O)O)coc2c1
inactive: [1] -2.9% | [2] -1.3% | [3] -1.1%

Cc1ccc2c(c1C)NC(C(=O)O)C1CC=CC21 (stereo not drawn)
inactive: [1] -5.3% | [2] -1.9% | [3] -13.2%

O=C(O)c1cc2cc(Cl)cc(Cl)c2oc1=O
inactive: [1] -2.3% | [2] 0.4% | [3] 1.1%
